# Reference: PubChem BioAssay
# The source made the active and inactive calls. Unless noted, how the calls were made is not given here.
# Key:
# [1] = kinase inhibitors against Plasmodium liver-stage infection, cell-based, known kinase inhibitor set, luminescence, hepatoma host viability (AID 624392); details: Plasmodium liver stage in hepatoma cells, luciferase luminescence, concentration not given here; liver cell % of control: measured here: host liver cell viability; parasite % of control: stronger effect = lower value;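 further: infected cells incubated roughly two days before readout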
# [2] = modulators of glucocorticoid suppression of NF-kB, cell-based, luciferase, IL-1B stimulus, dexamethasone (AID 624486); details: NF-kB luciferase reporter, IL-1B + dexamethasone, luminescence; percent of negative control (+Dex): actives lie on both sides, concentration not given here; z-score: measured here: IL-1B alone, no Dex;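 on percent of negative control (+Dex): 100% = mean signal of vehicle control wells on the plate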
# [3] = kinase inhibitors altering Pseudomonas killing of worms, whole organism (AID 651566);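 further: tested at 14 µM; sign flipped so higher z means a lower ratio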; details: C. elegans killed by P. aeruginosa, survival ratio
# [4] = activators of macrophage pro-inflammatory response, cell-based, murine, luminescence (AID 652131); details: murine macrophage pro-inflammatory reporter, stronger effect = higher value
# [5] = target: Cellular tumor antigen p53 (Homo sapiens) (UniProt P04637); assay: kinase inhibitors altering GFP-p53 stability in HPV16-positive cells, imaging, known kinase inhibitor set, EGFP/DsRed ratio (AID 1053116); details: stronger effect = higher value; EGFP object count: measured here: GFP-p53 positive objects count;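 further: cells exposed to compounds for 24 h at 37 °C before reading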
# Chain of Cellular tumor antigen p53 (Homo sapiens) (P04637 whole entry, looked up): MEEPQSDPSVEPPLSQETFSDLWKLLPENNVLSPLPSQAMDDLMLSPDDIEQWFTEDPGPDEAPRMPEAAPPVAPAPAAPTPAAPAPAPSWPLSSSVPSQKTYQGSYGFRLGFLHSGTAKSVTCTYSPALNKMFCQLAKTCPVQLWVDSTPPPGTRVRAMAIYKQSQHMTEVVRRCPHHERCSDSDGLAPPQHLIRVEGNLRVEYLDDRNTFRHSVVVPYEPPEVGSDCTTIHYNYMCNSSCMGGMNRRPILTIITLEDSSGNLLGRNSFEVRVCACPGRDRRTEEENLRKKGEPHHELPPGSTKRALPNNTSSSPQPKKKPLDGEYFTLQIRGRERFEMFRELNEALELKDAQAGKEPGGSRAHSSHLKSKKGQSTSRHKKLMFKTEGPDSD
# [6] = IRF3 reporter activation in THP-1 macrophages, cell-based, PMA-stimulated THP-1, luminescence (AID 1053176); details: PMA-differentiated THP-1, IRF3 reporter luminescence; stronger effect = higher value
# [7] = survival rescue of mitochondrial mutant cells in low glucose, primary screen, MELAS cybrids, Rieske KO mouse fibroblasts, CellTiter-Glo (AID 1508586;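 active means mean z-score across replicates of 1.96 or higher in either the MELAS or the Rieske mutant cell line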;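 further: z relative to plate mean and SD of compound and empty wells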)
# [8] = MELAS cybrid survival, CellTiter-Glo 48 h, stronger effect = higher value
# [9] = Rieske KO mouse fibroblast survival, CellTiter-Glo 72 h
Compound,liver cell % of control [1] [%],parasite % of control [1],percent of negative control (+Dex) [2],z-score [2],z-score [3],z-score [4],EGFP object count [5],EGFP/DsRed ratio [5],fraction signal [6],"z-score [7, 8]","z-score [7, 9]"
CCS(=O)(=O)c1ccc(OC)c(Nc2nccc(N(C)c3ccc4c(C)[nH]nc4c3)n2)c1,95.1,145% (inactive),92% (inactive),-0.36,-0.175 (inactive),2.99 (inactive),2.5,0.0751 (inactive),-0.01 (inactive),1.33 (inactive),0.00494
COc1cc(N2CCN(C(C)C)CC2)ccc1Nc1nc(Nc2ccc(F)cc2C(N)=O)c2cc[nH]c2n1,64.4,792% (inactive),70% (inactive),-2.39,0.205 (inactive),0.179 (inactive),4,0.221 (inactive),0.001 (inactive),2.96 (active),7.03
FC(F)(F)c1ccc(-c2nn3ncccc3c2-c2ccnc(Nc3ccc4c(c3)OCCO4)n2)cc1,105,77.8% (inactive),110% (inactive),0.735,-0.48 (inactive),0.358 (inactive),5,0.479 (inactive),0.001 (inactive),0.512 (inactive),0.23
O=C(NC1NNC2CC(c3ccccc3)CCC21)C1CC1 (stereo unspecified),191,74.3% (inactive),104% (inactive),0.375,-1.73 (inactive),0.532 (inactive),2.5,0.139 (inactive),0.012 (inactive),-0.677 (inactive),-0.221
CCS(=O)(=O)c1ccc(OC)c(Nc2ncc(-c3cccc(-c4ccccc4F)c3)o2)c1,111,98.4% (inactive),88% (inactive),0.785,-0.07 (inactive),-0.851 (inactive),3.5,0.511 (inactive),0.0015 (inactive),2.02 (active),-0.444
Fc1ccc(-c2ncn(C3CCNCC3)c2-c2ccnc(Oc3ccc4c(c3)OCO4)n2)cc1,71.9,187% (inactive),107% (inactive),0.635,0.22 (inactive),0.062 (inactive),6.5,0.159 (inactive),-0.0065 (inactive),-0.249 (inactive),-0.36
Nc1ccc(C#Cc2cncnc2Nc2ccc(OCc3cccc(F)c3)c(Cl)c2)cc1,98,136% (inactive),106% (inactive),0.915,-0.52 (inactive),-0.735 (inactive),4,0.276 (inactive),0.001 (inactive),-0.813 (inactive),-0.0706
COc1cc2ncn(-c3cc(OCc4ccccc4C(F)(F)F)c(C(=O)N(C)C)s3)c2cc1OC,104,116% (inactive),89.5% (inactive),-0.475,0.535 (inactive),0 (inactive),8.5,0.396 (inactive),-0.002 (inactive),0.0168 (inactive),-0.0859
CS(=O)(=O)Nc1ccc(-c2cc(-c3ccccc3)cc(C(N)=O)c2N)cc1,89.1,126% (inactive),88% (inactive),-0.23,1.28 (inactive),-1.08 (inactive),2,0.102 (inactive),-0.0055 (inactive),0.927 (inactive),0.162
CCc1cccc(NC(=O)Nc2ccc(Oc3ccc4nc(NC(=O)OC)[nH]c4c3)cc2)c1,93.1,128% (inactive),106% (inactive),0.55,-0.175 (inactive),0.13 (inactive),106,1.83 (active),-0.002 (inactive),-0.411 (inactive),-0.621
CCN(CC)S(=O)(=O)c1ccc(OC)c(Nc2ncc(-c3ccccc3)o2)c1,168,80% (inactive),91% (inactive),0.485,-0.36 (inactive),-0.177 (inactive),3,0.245 (inactive),-0.012 (inactive),-0.446 (inactive),-0.197
